Data on ten compounds can be found in the supplement of paper PMC10981050.

Structures can show the parent of a compound that is named as a salt.

The test system of this assay is MOLM14. The assay is described as follows: cell viability relative to vehicle control; higher = less cytotoxic. As to conditions: 10 µM; SRSF2 genotype: SRSF2 P95H/wt. In short, it runs like this: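 Each screen used CRISPR-edited mutant and wild-type clones from four leukaemia lines. Compounds were acoustically dispensed at a single 10 µM dose, and CellTiter-Glo luminescence was read after 48 h with the supernatant first removed. Viability was analysed in Genedata Screener and given as percent of the on-plate vehicle control.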
For orientation: cell viability means a read-out of living cells in per cent, often relative to untreated cells. Regarding `O=C(O)c1cc(=O)c2c(OCC(O)COc3cccc4oc(C(=O)O)cc(=O)c34)cccc2o1` [Disodium Cromoglycate], the cell viability was found to be 94%.

As for `Nc1nc2c(ncn2[C@@H]2O[C@H](CO)[C@@H](O)[C@H]2O)c(=O)[nH]1` [Guanosine], the cell viability is 92.5%.

`CN(C/C=C/C#CC(C)(C)C)Cc1cccc2ccccc12` [Terbinafine]: the cell viability worked out at 104%.

Consider `NCC(=O)CCC(=O)O` [5-Aminolevulinic acid hydrochloride], for which the cell viability worked out at 99.1%.

In the case of `CN(C)CC(c1ccc(O)cc1)C1(O)CCCCC1` (stereo not given) [Desvenlafaxine], the cell viability turned out to be 98.1%.

With `COc1cc(O)c2c(=O)cc(-c3ccc(O)c(O)c3)oc2c1` [Hydroxygenkwanin], the cell viability was 57.5%.

Regarding `C[C@H](CC[C@@H](O[C@@H]1O[C@H](CO[C@@H]2O[C@H](CO)[C@@H](O)[C@H](O)[C@H]2O)[C@@H](O)[C@H](O)[C@H]1O[C@@H]1O[C@H](CO)[C@@H](O)[C@H](O)[C@H]1O)C(C)(C)O)[C@H]1CC[C@@]2(C)[C@@H]3CC=C4[C@@H](CC[C@H](O[C@@H]5O[C@H](CO[C@@H]6O[C@H](CO)[C@@H](O)[C@H](O)[C@H]6O)[C@@H](O)[C@H](O)[C@H]5O)C4(C)C)[C@]3(C)[C@H](O)C[C@]12C` [Mogroside V], the cell viability turned out to be 104%.

As to `COC(=O)c1ccc2c(c1)[nH]c1ncnc(NCCCN3CCCCC3)c12`, the cell viability was 23.7%.

With `O=C(CSc1nc2c(c(=O)n1-c1ccccc1)SCC2)Nc1ccc(-c2ccccc2)cn1`, the cell viability amounted to 100%.

Take `COc1cc2c(cc1OC(C)C)[C@H](c1ccc(Cl)cc1)N(c1ccc(N(C)C[C@H]3CC[C@H](N4CCN(C)C(=O)C4)CC3)cc1)C(=O)C2`: the cell viability amounted to 0.15%.
